From the supplement of paper PMC4840960
± gives the standard deviation of the averaged measurements.

Key:
[1] = system: E18 rat cortical neuron-glia co-culture; test: fiber score / MBP score (myelination specific beyond OL differentiation) (ratio); higher = more myelination-specific MBP alignment; conditions: treatment time: 8 days (DIV5-DIV13)
Procedure, shortened: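 Fiber score divided by MBP score is the read-out; fiber score is continuous MBP fiber length per Olig2+ nucleus, and MBP score is thresholded MBP area × intensity per Olig2+ nucleus. Primary E18 rat cortical co-cultures were dissociated with papain and seeded at 20,000 cells/well on poly-d-lysine/laminin 96-well plates. Library compounds at 1 or 5 µM were given in myelination medium from DIV5 to DIV13, after which cells were fixed in 4 % paraformaldehyde, immunostained for MBP and Olig2 with DAPI, and imaged in four 10X fields per well in duplicate wells.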

[2] = system: E18 rat cortical neuron-glia co-culture; test: myelination (MBP fiber length per Olig2+ nucleus), % of 1 µM DAPT response (DMSO = 0) (% of DAPT); higher = more myelination, active = 50 or more; conditions: treatment time: 8 days (DIV5-DIV13)
Procedure, shortened: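 Four 10X fields in each of duplicate wells were analysed after cultures were fixed in 4 % paraformaldehyde and immunostained for MBP and Olig2, with DAPI as the nuclear counterstain. The cultures were papain-dissociated primary E18 rat cortical co-cultures at 20,000 cells/well on poly-d-lysine/laminin 96-well plates, dosed with library compounds at 1 or 5 µM in myelination medium from DIV5 to DIV13. The myelination readout was continuous straight MBP fiber length per Olig2+ nucleus, with 0.1 % DMSO set to 0 and a 1 µM positive control set to 100.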

Row | SMILES | fiber score / MBP score ([1]; 1 µM) | fiber score / MBP score ([1]; 5 µM) | myelination ([2]; 1 µM) | myelination ([2]; 5 µM)
1 | Cc1ccnc2c1NC(=O)c1cccnc1N2C1CC1 [Nevirapine] | 0.687 | 0.851 | -18.6 (inactive) | -6.68 (inactive)
2 | CC(C[N+](C)(C)C)OC(N)=O (stereo unspecified) [Bethanechol] | 0.372 | 0.379 | -14.3 (inactive) | -14.6 (inactive)
3 | CNCCC=C1c2ccccc2CCc2ccccc21 [Nortriptyline] | 0.847 | 1.93 | -1.74 (inactive) | 54.7 (active)
4 | C=C1/C(=C\C=C2/CCC[C@]3(C)[C@@H]([C@H](C)/C=C/[C@@H](O)C4CC4)CC[C@@H]23)C[C@@H](O)C[C@@H]1O [Calcipotriene] | 0.711 | 0.6 | -43.8 (inactive) | -82.7 (inactive)
5 | CCCOc1ccc(C(=O)OCCN(CC)CC)cc1N [Proxymetacaine] | 1.15 | 0.433 | 13.3 (inactive) | -12.1 (inactive)
6 | CC1(C)S[C@@H]2[C@H](NC(=O)[C@H](N)c3ccccc3)C(=O)N2[C@H]1C(=O)O [Ampicillin] | 0.301 | 0.192 | -16.3 (inactive) | -18.9 (inactive)
7 | C#C[C@]1(O)CC[C@H]2[C@@H]3CCC4=CC(=O)CC[C@@H]4[C@H]3CC[C@@]21CC [Levonorgestrel] | 0.998 | 1.12 | -13.4 (inactive) | 0.485 (inactive)
8 | C[C@H]1C[C@H]2[C@@H]3CCC4=CC(=O)C=C[C@]4(C)[C@@]3(F)[C@@H](O)C[C@]2(C)[C@@]1(O)C(=O)CCl [Clobetasol] | 0.961 | 0.686 | 7.06 (inactive) | -9.01 (inactive)
9 | Cc1sc(N)c(C(=O)c2cccc(C(F)(F)F)c2)c1C | 0.681 | 0.698 | -18.7 (inactive) | -12 (inactive)
10 | CN1CCN2c3ncccc3Cc3ccccc3C2C1 (stereo unspecified) [Mirtazapine] | 0.861 | 1.07 | -13.9 (inactive) | -4.21 (inactive)
11 | CC(COc1ccccc1)N(CCCl)Cc1ccccc1 (stereo unspecified) [Phenoxybenzamine] | 0.774 | 0.918 | -14.4 (inactive) | 0.385 (inactive)
12 | CC(Oc1c(Cl)cccc1Cl)C1=NCCN1 (stereo unspecified) [lofexidine] | 0.929 | 1.1 | -15.8 (inactive) | 2.57 (inactive)
13 | CCOc1ccc2ccccc2c1C(=O)N[C@@H]1C(=O)N2[C@@H]1SC(C)(C)[C@@H]2C(=O)O [Nafcillin] | 1.25 | 0.777 | 4.05 (inactive) | -9.33 (inactive)
14 | O=C1[C@H]2CCCC[C@H]2C(=O)N1CCCCN1CCN(c2nsc3ccccc23)CC1 [Perospirone] | 0.291 | 0.198 | -33.9 (inactive) | -34.5 (inactive)
15 | Nc1ccc(O)c(C(=O)O)c1 [Mesalamine] | 0.748 | 0.63 | -20.4 (inactive) | -28.3 (inactive)
16 | C[C@]12CCC(=O)C=C1CC[C@@H]1[C@@H]2[C@@H](O)C[C@@]2(C)[C@H]1CC[C@]2(O)C(=O)CO [Hydrocortisone] | 0.712 ± 0.026 | 0.656 ± 0.11 | -10.9 (inactive) | -10.2 (inactive)
17 | Clc1ccc2c(c1)CCc1cccnc1C2=C1CCNCC1 [Desloratadine] | 0.902 | 0.803 | -12.9 (inactive) | -23.3 (inactive)
18 | Fc1ccc([C@@H]2CCNC[C@H]2COc2ccc3c(c2)OCO3)cc1 [Paroxetine] | 0.8051 ± 0.003 | 1.08 ± 0.16 | -13.8 (inactive) | 3.71 (inactive)
19 | CS(N)(=O)=O [Methanesulfonamide] | 0.63 | 0.693 | -10.9 (inactive) | -10.7 (inactive)
